Rows were chosen to be rich in hits. Some 2.7% of all compounds tested hit in one or more screens of this group.
Mcl1 Bid PPI: Mcl-1/Bid interaction inhibition; Q07820; TR-FRET Mcl-1/Bid-Dy647 peptide binding, 1536-well; inhibition, % at 21.7 µM; 0.97% of 220,000 active;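 active = compounds that cut the binding signal by more than half at the single screening dose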;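 note: His-tagged Mcl-1 with europium anti-His antibody binding Bid BH3 peptide; 0% = Mcl-1 plus peptide wells and 100% = peptide-only wells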
Target sequence (Q07820 whole entry, looked up): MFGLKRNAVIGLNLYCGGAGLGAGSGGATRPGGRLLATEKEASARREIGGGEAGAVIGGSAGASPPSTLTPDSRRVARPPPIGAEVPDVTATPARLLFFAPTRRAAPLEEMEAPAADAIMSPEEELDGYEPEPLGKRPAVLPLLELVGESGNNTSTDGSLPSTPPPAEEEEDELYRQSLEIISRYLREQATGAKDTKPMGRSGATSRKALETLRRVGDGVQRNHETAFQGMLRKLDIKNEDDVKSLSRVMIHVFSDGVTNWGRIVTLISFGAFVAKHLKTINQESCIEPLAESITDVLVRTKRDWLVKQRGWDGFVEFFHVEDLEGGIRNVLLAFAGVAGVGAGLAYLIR
Bim-Mcl-1: human Bim-Mcl-1 interaction inhibition; Bead-based flow cytometry, Bim peptide-Mcl-1 binding; inhibition, % at 10 µM; 0.1% of 190,000 active; in the data active = inhibition above about 40%;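 note: 0% = no compound tracer wells and 100% = peptide blocker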
Mcl1-Noxa inh: Mcl-1/Noxa interaction inhibition. TR-FRET Mcl-1/Noxa peptide binding, 2 h. 1.5% of 220,000 active. inhibition, % at 21.7 µM. AID 1022. Q07820;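 active = compounds that cut the protein-peptide binding signal by more than 50% relative to plate controls in a single-dose test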;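 note: His-tagged Mcl-1 with rhodamine Noxa BH3 peptide and terbium anti-His antibody; 0% = Mcl-1 plus Noxa peptide wells and 100% = peptide-only wells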
Pf gamet viab: kills late stage P. falciparum gametocytes; P. falciparum stage V gametocytes, ATP luminescence, 24 h; inhibition, % at 10.9 µM; 0.065% of 150,000 active; AID 743093;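 active = inhibition above the mean plus 3 SD of compounds within the control limits, set per campaign, cut at about 38% in these data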;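 note: 0% = DMSO wells and 100% = medium only without gametocytes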
14-3-3 Bad inh: disrupts binding of bovine 14-3-3 zeta to phospho-Bad peptide | inhibition, % at 21.7 µM | 0.71% of 220,000 active | P63103 | AID 781 | TR-FRET 14-3-3zeta/Dy647-pBad peptide displacement, 1 h;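 active = inhibition above about 70%, limit read from the data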;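 note: 0% = full 14-3-3 plus peptide FRET controls and 100% = background without 14-3-3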
Target sequence (P63103 whole entry, looked up): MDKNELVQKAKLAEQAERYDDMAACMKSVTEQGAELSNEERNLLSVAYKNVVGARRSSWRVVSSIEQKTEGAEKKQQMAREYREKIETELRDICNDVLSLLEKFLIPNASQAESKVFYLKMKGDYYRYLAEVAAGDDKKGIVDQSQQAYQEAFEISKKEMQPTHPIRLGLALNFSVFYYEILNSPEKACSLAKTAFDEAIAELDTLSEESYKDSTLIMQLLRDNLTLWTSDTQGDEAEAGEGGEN
eIF4E 4G PPI: eIF4E/eIF4G interaction inhibition in translation initiation. TR-FRET eIF4E-eIF4GI(517-606) binding, 2 h. inhibition, % at 21.7 µM. AID 782. 0.37% of 220,000 active;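 active = inhibition above about 30%, limit read from the data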;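 note: 0% = full FRET control wells and 100% = background wells lacking eIF4GI fragment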
An asterisk follows results filed as active; . = no result given; [ ] = remark or other dose.

SMILES	Mcl1 Bid PPI	Bim-Mcl-1	Mcl1-Noxa inh	Pf gamet viab	14-3-3 Bad inh	eIF4E 4G PPI
c1coc(-c2nnc3sc(Cc4cccs4)nn23)c1	-25.2	-2.0	38.8	.	-13.8	14.1
O=C(C1CCC(CNc2nc(=S)[nH]c3ccccc23)CC1)N1CCN(c2ccc(F)cc2)CC1 (configuration not stated)	-55.5	2.0	2.8	10.8	-4.0	-8.2
COc1ccccc1OCCCCN1CCN(c2ccccc2OC)CC1	12.6	-3.0	-3.5	-3.1	80.6*	5.0
CCN(CC)c1ccc(N=Cc2c(C)[nH]c3ccccc23)cc1	-101.7	-4.0	60.7*	.	-5.7	32.0*[fluorescence artefact?]
O=C(NC(=O)c1ccc(Cl)cc1)Nc1ccc(-c2cnco2)cc1	5.9	.	-138.5	.	78.3*	-7.9
Cn1c(=O)[nH]c(=O)c2c1nc1n2CCN1Cc1ccccc1	-50.7	5.0	1.4	-1.0	-12.8	10.2
Cc1ccc(C(=O)N/C(=C\c2ccc(Cl)cc2)C(=O)NCCCN2CCOCC2)cc1	3.9	-2.0	7.8	13.4	6.5	4.8
COc1ccc(OC)c(Nc2ccc(Nc3cc(OC)ccc3OC)nn2)c1	-33.8	-7.0	54.1*	-11.9	-7.0	-3.5
CC(=O)N1CCC2(CC1)CC(=O)c1cc(OCC(=O)N3CCOCC3)ccc1O2	-30.3	0.0	6.8	-11.3	-7.4	2.1
CCN(CC1COc2ccccc2O1)C(=S)Nc1ccc(F)cc1 (configuration not stated)	-58.0	-1.0	1.5	.	-7.7	-1.8
O=C1C2C3C=CC(CO)(O3)C2C(=O)N1c1ccccc1-c1ccccc1 (configuration not stated)	5.3	-14.0	52.6*	.	7.8	3.0
Cc1ccc(-n2cccc2/C=C2\C(=N)N3N=C(c4ccco4)SC3=NC2=O)cc1	79.4*	-3.0	94.1*	.	74.2*	55.5*
CCc1nn2cc(C(=O)c3cc(C)ccc3O)cnc2c1-c1ccc(F)cc1	-40.0	42.0*	17.8	5.2	-1.2	4.6
Cc1cccc(N2CCN(C(=O)Cc3ccc(-n4c(=O)[nH]c5ccsc5c4=O)cc3)CC2C)c1 (configuration not stated)	93.3*	-6.0	8.1	-13.3	-6.2	-0.4
CC1CN(c2nc3c(c(=O)n(C)c(=O)n3C)n2Cc2c(F)cccc2Cl)CC(C)O1 (configuration not stated)	-16.2	-6.0	-7.7	19.8	8.1	4.4
O=C(NCc1ccco1)C(=O)c1c[nH]c2ccccc12	-17.2	-3.0	32.9	5.4	-6.7	-1.1
Cc1c(Cc2ccccc2)c(=O)oc2c(O)c(O)ccc12	-4.5	-2.0	88.1*	-34.2	8.0	-1.6
Cc1cc(C)nc(Oc2ccc(Br)cc2Br)n1	-15.0	8.0	-10.3	.	-7.4	2.1
O=[N+]([O-])c1ccc(/C=N/n2c(CO)nc3ccccc32)s1	30.3	-6.0	57.7*	10.9	10.1	1.2
COc1ccc(C(=O)NCc2nnc(SCC(=O)Nc3ccccc3OC)n2C)cc1	-21.5	0.0	5.5	.	-2.2	2.6
CC1(C)C(=O)Nc2ccccc2N1C(=O)Cn1ncc(Cl)c(Cl)c1=O	-0.9	.	58.0*	-17.6	-1.7	17.9
CC(=O)Nc1sc(N/N=C\c2ccc(O)cc2)nc1-c1cccs1	-71.2	.	104.3*	-24.6	4.3	1.4
CCOC(=O)c1cn(CC)c2ccc(S(=O)(=O)N3CC(C)CC(C)C3)cc2c1=O (configuration not stated)	53.9*	0.0	7.8	.	21.6	-4.8
CCN(CC)S(=O)(=O)c1cccc2nsnc12	-14.8	-3.0	-10.0	8.1	-0.7	7.6
CC(=O)Nc1cccc(-c2cn3ccccc3n2)c1	-16.0	0.0	14.1	11.7	-4.5	3.2
SMILES	Mcl1 Bid PPI	Bim-Mcl-1	Mcl1-Noxa inh	Pf gamet viab	14-3-3 Bad inh	eIF4E 4G PPI
O=C1C(=Cc2ccc(Br)o2)C(=O)c2ccccc21	76.0*	2.0	104.8*	.	88.8*[fluorescence artefact?]	38.1*[fluorescence artefact?]
COc1cccc(C(=O)Nc2cc(Cl)c(O)c(Cl)c2)c1	-55.9	.	98.2*	24.7	-2.7	1.7
Clc1ccc2nc(CN3CCCc4ccccc43)cn2c1	100.3*	-4.0	47.0	-2.0	5.7	4.0
N#CC1(CCCN2CCCCC2)c2ccccc2CCc2ccccc21	.	.	.	10.3	.	.
CC(C)(C)NC(=O)CSc1nc2cccnc2n1C1CCCCC1	.	.	.	-23.5	.	.
C#CCOCCOCCOCCNc1nc(N2CCN(C(=O)[C@H](CCC(=O)O)n3cc(C(N)CC(C)C)nn3)CC2)nc(N2CCN(C(=O)[C@H](CCC(=O)O)n3cc(C(N)CC(C)C)nn3)CC2)n1 (some centres not stated)	67.2*	-2.0	35.7	.	26.8	2.6
Cc1ccc(C23CC4CC(CC(C(=O)N5CCOCC5)(C4)C2)C3)cc1	57.5*	-3.0	21.7	-25.0	-3.8	5.1
COc1cc(OC)cc(C(=O)NC2CCN(CCCOc3ccccc3)CC2)c1	.	.	.	-21.9	.	.
O=C(O)c1cccc(Cn2c(Cl)c(/C=N/NC(=O)c3ccccc3)sc2=O)c1	-21.3	-2.0	15.5	.	21.9	5.8
COc1cccc(C(=O)Nc2ccc(NC(C)=O)cc2)c1	-24.9	0.0	1.0	-10.4	-0.5	-5.2
CS(=O)(=O)C1=NSC2=NC(=O)/C(=C\c3ccc(-c4ccccc4)o3)C(=N)N21	-13.4	0.0	14.5	.	-13.9	5.5
CC(=O)Nc1cccc(NC(=S)Nc2ccc(F)c(Cl)c2)c1	-38.3	0.0	11.3	9.2	-5.2	92.5*
O=C(N/N=C/c1ccc(-c2ccc(Cl)c(C(=O)O)c2)o1)c1cc2c(ccc3ccccc32)o1	95.6*	.	109.7*	7.7	56.8	24.8
COc1cc(/C=C/C(=O)OCC(=O)Nc2ccc(C)cc2[N+](=O)[O-])ccc1O	-35.8	3.0	54.9*	-20.0	34.6	6.0
CC(NC(=O)CCNC(=O)c1ccccc1Cl)C1CC2CCC1C2 (configuration not stated)	-2.6	4.0	32.7	-11.4	18.8	4.5
Cc1ccc(NC(=O)CSc2nc3ccccc3c3nc4ccccc4n23)cc1	61.8*	1.0	19.9	.	53.5	-12.5
O=C(CCc1ccccc1O)N/N=C/c1ccc(Sc2cccc3cccnc23)o1	10.9	0.0	16.0	12.2	3.6	0.6
O=C(O)/C(=C\c1ccc(Cl)c([N+](=O)[O-])c1)c1ccc(S(=O)(=O)N2CCCCC2)s1	-6.3	-1.0	56.1*	.	-2.4	3.5
COc1cccc(N2CCN(c3cnc4ccccc4n3)CC2)c1	-39.5	-3.0	19.9	17.2	-7.6	-1.1
O=S(=O)(c1ccc(Cl)cc1)N1CCC(N2CCOCC2)CC1	28.8	1.0	-0.6	9.4	80.4*	13.7
Cn1cccc1C(=O)NC(=O)COC(=O)CNC(=O)c1ccc(Cl)cc1Cl	-6.2	0.0	14.6	.	-16.1	-4.8
N#CCC(=O)Nc1ccc(C(=O)Nc2cccnc2)cc1	-5.0	.	-3.6	0.9	2.6	-1.5
CCc1ccc(-c2nc(CN3CCC(C(=O)NCCN(CC)c4ccccc4)CC3)c(C)o2)cc1	-91.5	0.0	18.0	-1.1	-14.8	2.9

Source: PubChem BioAssay
